# ALR H2O2 inh: human ALR oxidase inhibition via reduced H2O2 | 290,000 compounds, 3.8% hits | P55789 | AID 485317 | inhibition, % (concentration not given with the values) | purified ALR, DTT oxidation, H2O2 HRP-luminol luminescence;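 active means mean replicate inhibition above about 79%, with every replicate also reaching it, limit read from the data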
# Target sequence (P55789 whole entry, looked up): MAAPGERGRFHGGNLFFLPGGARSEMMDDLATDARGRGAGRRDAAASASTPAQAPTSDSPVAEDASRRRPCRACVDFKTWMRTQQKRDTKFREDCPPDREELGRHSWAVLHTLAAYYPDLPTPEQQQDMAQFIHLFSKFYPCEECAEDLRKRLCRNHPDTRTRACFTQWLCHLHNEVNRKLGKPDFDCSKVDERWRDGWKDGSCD
# M18AAP inhibitor: blocks P. falciparum M18 aspartyl aminopeptidase | recombinant PfM18AAP, H-Glu-NHMec fluorogenic cleavage | inhibition, % at 7.35 µM | 290,000 compounds, 1.2% hits;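 active means inhibition above the campaign mean inhibition over all tested compounds plus 3 SD, cut at about 28% in these data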;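 further: 0% = plate median of test compound wells and 100% = 2 mM ZnCl2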
# PfGluPho inh: PfG6PD (Plasmodium falciparum) enzyme inhibition | AID 504690 | inhibition, % at 20 µM | PfGluPho enzyme, NADPH resazurin-diaphorase fluorescence | 350,000 compounds, 0.78% hits;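 active means inhibition reaching at least a set limit at 20 µM in the primary screen, cut at about 59% in these data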;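 further: 0% = DMSO wells with substrate and 100% = DMSO wells lacking glucose-6-phosphate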
# PHOSPHO1 inh: inhibitors of human PHOSPHO1 phosphatase. recombinant PHOSPHO1, absorbance phosphatase assay. inhibition, % at 13.3 µM. 290,000 compounds, 1.1% hits. AID 1565; in the data active means inhibition above about 60%
# Target sequence (Q8TCT1 whole entry, looked up): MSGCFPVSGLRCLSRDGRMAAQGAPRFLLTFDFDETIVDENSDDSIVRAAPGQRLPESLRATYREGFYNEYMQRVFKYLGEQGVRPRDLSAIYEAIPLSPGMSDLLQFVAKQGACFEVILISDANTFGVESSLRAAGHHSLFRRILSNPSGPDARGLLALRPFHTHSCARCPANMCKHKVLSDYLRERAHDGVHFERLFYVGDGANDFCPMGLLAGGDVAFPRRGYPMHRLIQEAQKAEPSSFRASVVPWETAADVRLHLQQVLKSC
# H9c2 protect: protects H9c2 cardiomyocytes from peroxide injury. protection from H2O2 cell death, % at 20 µM. 360,000 compounds, 0.63% hits. AID 588492. H2O2 injury protection, ATPLite, 2 h;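 active means compounds giving at least 50% protection of heart cells from peroxide-induced death in the single-dose screen, raw or plate-pattern-corrected value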;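 further: 0% = DMSO wells with peroxide and 100% = DMSO wells without peroxide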
# * hit, by the source's call; nt = not tested or not shown. In the library only some 5.6% were active in any assay of this set; here they are far more common.
SMILES,ALR H2O2 inh,M18AAP inhibitor,PfGluPho inh,PHOSPHO1 inh,H9c2 protect
CC(Sc1nnc(COc2ccc3ccccc3c2)n1C)C(=O)O (stereo not given),-14.4,-1.4,-26.9,76.4*,1.2
COc1ccc(-c2cn[nH]c2-c2ccc(OC)cc2O)cc1,96.9*,3.9,-1.4,24.2,-6.6
COc1ccc(CN2C(=O)c3cccnc3C2=O)cc1S(=O)(=O)NC1CCCCC1,-3.9,7.5,-2.7,69.0*,2.3
CCn1c(=S)[nH]c2cc(Cl)ccc21,70.5,0.5,18.6,-102.6,2.1
O=C1OC(c2ccccc2)=C/C1=C/N1CCCCC1,85.0*,2.2,15.1,1.4,6.6
CCOC(=O)Cc1csc(NC(=O)Cc2ccc(Cl)cc2)n1,-1.4,-4.1,-17.4,39.9,-5.1
COc1ccccc1OCC(=O)Nc1cccc(-c2nnc(-c3ccco3)o2)c1,0.0,-9.1,3.4,27.7,64.3*
C/C(=N\NC(=O)c1ccncc1)C12CC3CC(CC(C3)C1)C2,18.3,-2.2,15.4,-2.2,13.4
Cc1nn(-c2cc(N3CCCCC3)ccc2N)c(=O)c2ccccc12,99.1*,-2.5,25.4,-28.8,4.6
COc1cccc(/C=N\NC(=O)c2ccc(C)nc2)c1,nt,4.5,-5.8,9.7,-3.5
COc1ccc(CN(C)C(=O)Cn2ccc(N)nc2=O)cc1OC,2.6,nt,-1.1,nt,13.5
Cc1ccc(NC(=O)c2cc(S(=O)(=O)N3CCOCC3)ccc2Cl)cc1S(=O)(=O)N1CCOCC1,nt,nt,6.4,nt,6.5
Cc1cn([C@H]2C[C@H](O)[C@@H](CNCc3ccc(Oc4cc(-n5cccn5)ncn4)cc3)O2)c(=O)[nH]c1=O,nt,nt,-4.0,nt,5.8
CC(C)(c1ccc(O)cc1)c1ccc(O)c(C(=O)O)c1,nt,nt,-35.8,nt,11.0
CCOc1cc(/C=C2\SC(=S)N(NS(=O)(=O)c3ccccc3)C2=O)ccc1O,99.1*,2.2,-29.2,7.1,-4.9
O=C(CSc1nc2ccccc2o1)c1ccccc1,nt,-3.8,11.9,-32.2,-7.0
c1ccc2c(c1)ncn2Cc1nnc2sc(-c3ccc4c(c3)OCO4)nn12,-9.8,-38.2,46.6,66.7*,1.9
COc1cc(C(=O)NCC(c2ccccc2)N(C)C)ccc1OCC(=O)N1CCOCC1 (stereo not given),-11.1,1.7,-15.1,24.9,2.0
CCCCCCCCNCCS(=O)(=O)NCc1ccc(OC)cc1,nt,nt,5.9,nt,-22.6
O=C(CSCc1ccc(C(=O)O)cc1)Nc1ccc2ccccc2c1,98.9*,3.2,-5.6,1.8,2.3
Cc1cccc(C(=O)N/N=C/c2coc3ccccc3c2=O)c1,88.6*,1.4,0.4,31.3,2.3
COc1ccc(Cc2c(-c3ccc(F)cc3)nc3ccc(Cl)cn23)c(C)c1,nt,nt,nt,nt,4.1
COc1ccccc1N1C(=O)CC(Sc2n[nH]c(-c3cccc(C)c3)n2)C1=O (stereo not given),98.8*,-60.4,4.0,80.9*,-20.0
O=C(CSCc1ccco1)NC1CCCC1,98.9*,-1.9,5.9,1.0,4.2
COc1cc(-c2cc(NC(C)=O)c3ncc(-c4cc(OC)c(OC)c(OC)c4)n3c2)cc(OC)c1OC,nt,nt,nt,nt,66.2*
SMILES,ALR H2O2 inh,M18AAP inhibitor,PfGluPho inh,PHOSPHO1 inh,H9c2 protect
Cc1cccc(NC(=O)CSCC(=O)OCc2ccccn2)c1,99.0*,nt,-1.8,nt,-2.4
O=C(CCl)c1ccc(Cc2ncc(C(F)(F)F)cc2Cl)s1,nt,-4.4,-11.1,76.7*,-15.5
Cc1ccc([N+](=O)[O-])cc1NC(=S)NC(=O)C(C)(C)C,2.8,-19.6,-2.0,-9.1,-6.3
CCn1c(SCC(=O)Nc2c(C)n(C)n(-c3ccccc3)c2=O)nc2c1c(=O)n(C)c(=O)n2C,-11.2,-0.7,-4.3,64.2*,1.0
COc1ccc(C/C(C)=N/NC(=S)Nc2ccccc2)cc1,81.6*,16.7,16.5,-12.3,-1.8
COc1cc2ncc(S(=O)(=O)c3ccccc3)c(N3CCCC(C)C3)c2cc1OC (stereo not given),-33.5,6.6,3.1,-16.0,5.2
CC(=O)n1cc([C@H]2C=C(C(=O)N3CCOCC3)O[C@@H](OCCCCO)C2)c2ccccc21,-15.9,nt,8.8,nt,-1.6
COc1cc(/C=N/NC2=NCCCCC2)ccc1O,95.0*,3.9,-14.2,3.6,1.8
CC1CCCC(NC(=O)C2CCN(S(=O)(=O)c3cnc[nH]3)CC2)C1C (stereo not given),0.6,2.0,11.5,50.7,-1.5
Cc1cccc(N2CCN(C(=O)c3ccc(NC(=O)C4CCCO4)cc3)CC2C)c1 (stereo not given),98.7*,-0.6,-0.7,-7.9,1.9
COCc1c(C(=O)Nc2cccc(S(=O)(=O)N3CCCCC3)c2)oc2ccccc12,-2.1,nt,10.8,nt,-2.9
COc1cc(/C=N/NC(=O)c2ccc(CSc3nncn3C)cc2)cc(OC)c1O,99.6*,8.4,16.0,27.1,3.8
CCc1cc(C(=O)c2ccccc2OC)c(N)s1,93.2*,12.7,5.5,-2.9,4.9
CS(=O)(=O)N(CC(=O)NCc1ccccc1)Cc1ccc(Cl)cc1,nt,-3.8,-11.2,-11.5,-2.9
Oc1c(Br)cc(Cl)cc1C=Nc1ccc(N2CCOCC2)cc1,33.2,16.8,18.8,40.4,47.7
CN1C(=O)CS(=O)c2ccc(C(=O)NCCC3=CCCCC3)cc21 (stereo not given),nt,29.5*,30.0,19.5,-10.1
Cc1oc2cc(O)ccc2c(=O)c1Oc1ccccc1,-1.2,4.4,-30.5,37.9,6.8
CCCCCCn1c(=O)n2n(c1=O)[C@@H]1CN(S(=O)(=O)c3ccc(C)cc3)C[C@]1(O)[C@@H](OC(=O)NC1CCCC1)C2,nt,nt,30.2,nt,-4.2
Cc1ccc(C(=O)/C=C/c2cc(C#N)n(C)c2C)cc1,-7.1,14.6,17.3,21.7,2.2
O=C(COC(=O)C1CC2CCCC(C1)C2=O)NNC(=O)c1ccc([N+](=O)[O-])cc1 (stereo not given),-8.5,nt,3.4,nt,-1.6
COc1ccc(/C=C/C(=O)NNC(=O)C(C)Oc2ccccc2F)cc1OC (stereo not given),-5.9,nt,-16.4,nt,4.9
O=C(CSc1nc(O)c(C(c2ccccc2)c2ccccc2)c(=O)[nH]1)N1CCOCC1,90.7*,-11.4,-19.6,-15.8,-8.8
Cc1cc(O)c(C(=O)/C=C/c2ccccc2)c(=O)o1,7.6,9.7,4.5,23.3,-8.5
Cc1ccc(Nc2nc(=O)[nH]nc2C)cc1,-0.2,-3.6,5.7,3.2,0.8
Cc1ccc(NCC(O)C(O)C(O)CO)c(N=Nc2ccccc2)c1C (stereo not given),98.8*,5.0,4.9,10.0,3.1
SMILES,ALR H2O2 inh,M18AAP inhibitor,PfGluPho inh,PHOSPHO1 inh,H9c2 protect
CSc1nc2[nH]c(=O)n(O)c(=O)c2n1Cc1ccccc1,nt,nt,-21.2,nt,2.8
C[C@H](CO)N1C[C@H](C)[C@@H](CN(C)Cc2ccccc2)Oc2c(NC(=O)C3CC3)cccc2C1=O,-1.5,nt,-1.9,nt,12.6
O=C(O)Cn1cc(/C=C2/NC(=O)N(c3ccc(Cl)cc3)C2=O)c2ccccc21,92.2*,4.8,8.9,-29.3,4.1
COc1cc(/C=N\NC(=O)c2c(C)nc3cc(C)ccn23)ccc1O,96.9*,2.3,7.8,23.4,2.1
Cc1ccc(NCN2C(=O)C3C4CCC(C4)C3C2=O)cc1 (stereo not given),14.0,-5.1,nt,-1.3,nt
COc1cc(OC)nc(NC(=O)CSc2nc3ccccc3o2)n1,-11.6,1.4,-5.1,9.7,-6.1

# Bioassay records (PubChem BioAssay)
